# Screening results from PubChem.
# ROC1-CUL1 inh – inhibitors of human ROC1-CUL1 ubiquitin ligase activity. inhibition, % at 10 µM. in vitro K48 di-Ub FRET, acceptor:donor ratio, 45 min. 140,000 compounds, 0.6% hits. E3 ubiquitin-protein ligase RBX1 (Homo sapiens) + Cullin-1 (Homo sapiens), P62877+Q13616. AID 1347404, 2020; in the data active means inhibition above about 25%
# Target sequence (P62877 whole entry, looked up): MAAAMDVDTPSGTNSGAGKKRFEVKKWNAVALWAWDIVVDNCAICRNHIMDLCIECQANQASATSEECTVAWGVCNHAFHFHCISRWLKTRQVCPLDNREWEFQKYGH
# Target sequence (Q13616 whole entry, looked up): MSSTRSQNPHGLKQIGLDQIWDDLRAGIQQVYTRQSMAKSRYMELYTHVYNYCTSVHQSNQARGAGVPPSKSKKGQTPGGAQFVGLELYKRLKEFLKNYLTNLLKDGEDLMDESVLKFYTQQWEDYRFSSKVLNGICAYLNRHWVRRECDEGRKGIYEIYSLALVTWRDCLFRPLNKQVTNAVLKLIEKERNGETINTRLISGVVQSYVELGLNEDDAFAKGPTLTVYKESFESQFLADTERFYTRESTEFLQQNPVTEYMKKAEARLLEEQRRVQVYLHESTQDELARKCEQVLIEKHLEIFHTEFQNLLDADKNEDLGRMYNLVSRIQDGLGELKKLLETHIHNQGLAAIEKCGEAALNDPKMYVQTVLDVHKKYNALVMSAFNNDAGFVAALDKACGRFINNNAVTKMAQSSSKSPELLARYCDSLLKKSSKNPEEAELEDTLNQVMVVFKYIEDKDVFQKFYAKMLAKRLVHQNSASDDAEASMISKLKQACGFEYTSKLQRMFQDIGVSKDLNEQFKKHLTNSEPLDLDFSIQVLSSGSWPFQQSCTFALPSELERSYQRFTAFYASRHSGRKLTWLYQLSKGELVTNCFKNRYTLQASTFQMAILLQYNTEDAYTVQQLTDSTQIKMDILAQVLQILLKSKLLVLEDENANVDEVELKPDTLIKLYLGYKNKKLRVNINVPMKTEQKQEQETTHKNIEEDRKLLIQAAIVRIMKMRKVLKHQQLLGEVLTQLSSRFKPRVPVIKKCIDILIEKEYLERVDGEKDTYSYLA
# An asterisk follows results filed as active. Many of the other results were omitted from the sample, so hits are more common in it than they were.
SMILES,ROC1-CUL1 inh
COCCCNc1nc2c(c(=O)n(C)c(=O)n2C)n1Cc1ccccc1,0
CCN=C1CC=C(Br)C=C(C(=O)/C=C/c2c(Cl)cccc2Cl)C1=O,90*
COC(=O)c1ccc(COc2cccc(C(F)(F)F)c2)o1,-4
O=C1/C(=C\c2cnn(-c3ccccc3)c2)CCC/C1=C/c1cnn(-c2ccccc2)c1,2
Nc1nc2cc(N)c(N)cc2s1,93*
COc1c(I)cc(I)cc1/C=C1\C(=O)NN(c2cccc(Cl)c2)C1=O,48*
O=C1Nc2ccc(Br)cc2/C1=C\c1nc2ccccc2c(=O)n1-c1cccc(C(=O)O)c1,32*
Cc1cccc(N2NC(=O)/C(=C/c3ccc(-c4ccc(S(N)(=O)=O)cc4)o3)C2=O)c1,32*
Cc1ccc(-c2nnc3sc(Cc4ccccc4F)nn23)cc1,6
COc1cc(/C=C2\C(=O)NN(c3ccccc3)C2=O)cc(Cl)c1OCCOc1ccc(Cl)c(C)c1,12
COc1cccc([C@H]2Nc3ccc(S(=O)(=O)Nc4ccc(C)c(C)c4)cc3[C@H]3C=CC[C@H]32)c1,-5
Cc1cc(C=C2C(=O)NC(=S)NC2=O)c(C)n1-c1sc2c(c1C(=O)Nc1ccccc1)CCCC2,-2
Cc1cc(-c2cccc(-c3ccn(CCF)n3)c2)nc(N(C)C)n1,-3
COc1ccc(C(=O)C2C(=O)C(=O)N(CCN(C)C)C2c2ccc(OCc3ccccc3)cc2)cc1 (centres undefined),-5
Cc1ccnc(NC(=O)c2ccc(Cl)cc2Cl)c1,6
CCc1ccc(N2NC(=O)/C(=C/c3ccc(OC(=O)c4cccs4)c(OC)c3)C2=O)cc1,8
Cc1c(C(c2ccc(Br)cc2)C2C(=O)Oc3ccccc3C2=O)c(=O)n(-c2ccccc2)n1C (centres undefined),-3
COc1cc(/C=C2\C=C(c3ccc(Cl)cc3)OC2=O)ccc1OCc1ccccc1F,13
CCn1ccnc1CN(C)C(=O)c1cc(COc2cncc(Cl)c2)on1,7
Cc1cc(N2C(=O)C(=O)C(C(=O)c3ccco3)C2c2ccc(C(C)(C)C)cc2)no1 (centres undefined),11
CCc1ccc(N2C(=O)/C(=C/c3cccn3-c3cccc(C(=O)O)c3)C(=O)NC2=S)cc1,21
CCOc1cc(/C=C2\C(=O)N(c3ccc(C(=O)O)cc3)N=C2C(F)(F)F)cc(Br)c1O,62*
O=CN1CCCN(Cc2nc(C(c3ccccc3)c3ccccc3)no2)CC1,-8
CC(=O)O[C@H]1C(=O)C2=C(CC3(C)CC(C)(C)CC2(C(=O)O)C3)CC1(C)C (some centres undefined),7
CN(c1ccccc1C(=O)NCCc1ccccc1)S(C)(=O)=O,-4
SMILES,ROC1-CUL1 inh
CC(=O)/C(C#N)=N/Nc1ccc(C)cc1,0
Cc1cccc(C)c1OCCCCCCNCc1ccco1,2
Clc1ccccc1-c1nnc2sc(/C=C/c3ccco3)nn12,96*
Cc1cc(C)c2c(c1)c(-c1ccccc1)c(-c1ccccc1)n2CC(O)CN1CCN(Cc2ccccc2)CC1 (centres undefined),0
CN1C(=O)C(Cc2ccc(Br)s2)=NC1=S,7
CCOc1cc(C2C(C(=O)c3cc4ccccc4o3)C(=O)C(=O)N2c2nnc(SCc3cccc4ccccc34)s2)ccc1O (centres undefined),23
CCN1CC=C2C(C#N)C(=N)C(C#N)(C#N)C(c3cc(OC)c(OC)c(OC)c3)C2C1 (centres undefined),-1
COc1ccc2c(=O)c(I)coc2c1,-2
CSc1ncc(CN(Cc2ccncc2)CC2CCN(C3CCN(C)CC3)CC2)cn1,8
N=C1C(Br)C(=O)Nc2nnc(-c3ccc(Cl)cc3)n21 (centres undefined),32*
CCCNS(=O)(=O)c1ccc(Cl)c(OC)c1,9
COc1ccc(N2CCN(C(=O)COc3ccccc3C(C)C)CC2)cc1,8
O=C(Nc1nc2ccccc2s1)C(C(F)(F)F)C(F)(F)F,74*
CCc1ccc(-c2nc3cc(NC(=O)/C=C\c4ccco4)ccc3o2)cc1,6
CCCC(C)NC(=O)c1ccc(C)c(NS(C)(=O)=O)c1 (centres undefined),-9
Cc1nn(C)c(C)c1CN(C(=O)c1cc(COc2ccccc2)on1)C1CC1,6
Cc1ccc(-n2c(SCC(N)=O)nnc2-c2ccc(Cl)cc2)cc1,4
CC(C)(C)C(=O)COc1cc(Cc2ccccc2)nc(N2CCN(c3ccccc3Cl)CC2)n1,0
CN(C(=O)Cn1cccn1)C(Cc1ccccc1)C1CCN(C(=O)c2cccc(-n3cccn3)c2)CC1 (centres undefined),-11
O=C1N(c2ccccc2)c2ccccc2C12CCCCC2,9
O=C(CSc1nc2sc3c(c2c(=O)n1-c1ccccc1)CCCC3)NCCOc1ccccc1,2
NN1C(=O)/C(=C/c2ccc(-c3cccc(Cl)c3)o2)SC1=S,1
Cc1sc(NC(=O)c2ccccc2F)c(C#N)c1C,4
O=C1NN(c2cccc(Cl)c2)C(=O)/C1=C/c1ccc(Cl)cc1,64*
CC(=O)Nc1ccc(-n2c(C)ccc2C)cc1,2
SMILES,ROC1-CUL1 inh
COc1cccc(C2OC3(C(=O)c4ccccc4C3=O)C3C(=O)N(c4ccc(Br)cc4)C(=O)C23)c1 (centres undefined),-6
CCOc1cc(CNc2ccc(N3CCCC3)cc2)cc(Cl)c1OC,63*
O=C1C(Cc2cc(Br)cc(Br)c2O)=NC(=S)N1c1ccc(Cl)cc1,100*
O=C1CCCN1CC1CCN(Cc2nc(Cc3ccccc3F)no2)CC1,-1
COc1ccc(/C=C2\N=C(c3ccccc3)OC2=O)cc1[N+](=O)[O-],0
O=C(O)Cc1ccccc1Sc1cccc(C(F)(F)F)c1,-1
N=C1/C(=C/c2ccc(-c3ccccc3)o2)C(=O)N=C2SC(C(F)(F)F)=NN12,60*
CCOC(=O)c1sc(S)c(C(C)=O)c1C,1
CN(C)CCOc1ccc2c(c1)C(=O)c1ccccc1CS2,101*
Nc1c(C(=O)Nc2ccccc2C(F)(F)F)sc2nc3c(cc12)CCC3,8
COc1cccc(N2C(=O)/C(=C/c3ccc(O)cc3)SC2=S)c1,8
Cc1cccc(N2CCN(C(=O)CC3C(=O)NCCN3C(C)C)CC2)n1 (centres undefined),3
C=C(C)Cn1c(SCC(=O)Nc2ccccc2OC)nc2sc3c(c2c1=O)CCC3,-1
Cc1cccc(N2CN(CCc3ccccc3)CNC2=S)c1C,8
Cc1ccccc1C(=O)Nc1sc2c(c1C(=O)O)CCC(C(C)(C)C)C2 (centres undefined),-4
O=c1cc(-c2ccccc2)nc(N2CCN(c3ncccn3)CC2)[nH]1,0
O=C(Nc1cccc2cccnc12)c1ccccc1F,-5
CCOc1cc(C2C(C(=O)c3cc4ccccc4o3)C(=O)C(=O)N2Cc2ccco2)ccc1O (centres undefined),3
